Assay [1] can be described thus: Nuclear factor erythroid 2-related factor 2/antioxidant responsive element (Nrf2/ARE) small molecule agonists: luciferase reporter gene qHTS assay in human keratinocytes (AID 1919969). Note: nearly all actives have a fitted effect of over 35% in size. Note: potency is the fitted concentration of half-maximal effect. A general note: A reporter such as luciferase makes a cellular process visible.
Assay [2] concerns the target Gonadotropin-releasing hormone receptor (Homo sapiens) (UniProt P30968). Briefly: Human gonadotropin-releasing hormone receptor (GnRHR) small molecule agonists, calcium flux assay in GnRHR-HEK293 cells (AID 1920063). Note: nearly all actives have a fitted effect of over 35% in size. An outline of the steps: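 Compounds dissolved in DMSO are pin-transferred onto dye-loaded GnRHR-HEK293 cells, which were seeded 18 h before at 37 C/5% CO2. Calcium signal is read as fluorescence intensity at 1 s intervals for 3 min.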
On the technique in general: A change in cytosolic calcium serves as a functional read-out for many receptors and channels.

Assay [3] has as its target KiSS-1 receptor (Homo sapiens) (UniProt Q969F8). Nature of the assay: Human kisspeptin (KISS1R) small molecule agonists, calcium flux assay in KISS1R-HEK293 cells (AID 1920064; active = well fitted activation curve with a large enough effect in the repeat runs). The gist of the method: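 Cell line: HEK293, stable human KISS1R. Dye loading 1 h at 37 C after 18 h culture. Read: kinetic fluorescence, 480/540 nm, 3 min at 1 s intervals.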
A short description of assay [4]: G protein-coupled receptor (GPCR) small molecule agonists, calcium flux assay: HEK293 wild type cell line counter screen (AID 1920065). The gist of the method:
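Tox21 10K compounds, 15 concentrations each in triplicate, pin-transferred in DMSO onto dye-loaded cells; kinetic read at 480/540 nm for 3 min, 1 s intervals.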

Assay [5] can be described thus: p53 small molecule agonists, cell-based qHTS assay with human liver microsomes: qHTS cell viability counter screen (AID 1963579). Note: nearly all actives have a fitted effect of over 45% in size. The gist of the method:
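In this multiplexed counter screen, the reporter plates were subsequently treated with CellTiter-Glo so that cell viability, reflected by luminescence, could be recorded for p53RE-bla cells dosed 16 h with compounds under microsomal activation (HLM and NADPH).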
(In general: qHTS replaces the single test concentration by a dilution series.)

Assay [6] is described as follows: p53 small molecule agonists, cell-based qHTS assay with rat liver microsomes: qHTS cell viability counter screen (AID 1963580). Note: nearly all actives have a fitted effect of over 45% in size. The gist of the method:
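After the beta-lactamase ratio was read, CellTiter-Glo was added to the same wells and luminescence measured at 30 min; cells had been treated 16 h at 37 C with compounds, rat liver microsomes and NADPH (0.5 mg/mL final each).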

Assay [7] in a line: p53 small molecule agonists, cell-based qHTS assay: qHTS cell viability counter screen (AID 1963581). Note: nearly all actives have a fitted effect of over 45% in size. The gist of the method: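 ATP content measured by luminescence in HCT-116 p53RE-bla cells treated 16 h at 37 C, same wells as the reporter screen.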
Assay [8] in a line: p53 small molecule agonists, cell-based qHTS assay (AID 1963582; active = well fitted activation curve with a large enough effect in the signal ratio in the repeat runs, not every such curve was filed as active; the % refers to the signal ratio). An outline of the steps: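 16 h compound exposure (37 C) of p53 response element–bla cells, preceded by 5 h recovery at 37 C/5% CO2; read-out via LiveBLAzer B/G FRET substrate, 2 h RT, fluorescence intensity.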
In assay [9] the target is 5-hydroxytryptamine receptor 2A (Homo sapiens) (UniProt P28223). Nature of the assay: 5-hydroxytryptamine receptor 2A (HTR2A) small molecule antagonists, cell-based qHTS assay (AID 1963586). Note: nearly all actives have a fitted effect of over 45% in size. Note: potency is the fitted concentration of half-maximal effect. The gist of the method:
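CHO cells stably expressing human HTR2A were plated for 18 h at 37 C, then loaded with calcium dye for 1 h. Compounds were preincubated 5 min at room temperature before DOI (4 nM solution) was added. Kinetic fluorescence was read for 3 min.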

The target in assay [10] is Muscarinic acetylcholine receptor M1 (Homo sapiens) (UniProt P11229). Nature of the assay: Cholinergic receptor muscarinic 1 (CHRM1) small molecule antagonists, cell-based qHTS assay (AID 1963588). Note: nearly all actives have a fitted effect of over 40% in size. The gist of the method: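 Compounds were tested at 15 concentrations in three independent runs. Dye-loaded CHRM1-CHO cells were exposed 5 min at room temperature before stimulation by acetylcholine added at 50nM. Intracellular calcium was read kinetically on FDSS for 3 min.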

Assay [11] has the same target. Briefly: Cholinergic receptor muscarinic 1 (CHRM1) small molecule agonists, cell-based qHTS assay (AID 1963589). Note: nearly all actives have a fitted effect of over 35% in size. An outline of the steps: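 Homogeneous fluorescence calcium flux, agonist mode. Human M1-expressing CHO cells; compound dosed at 15 concentrations, three independent runs; signal sampled every 1 sec.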
Assay [12] is described as follows: cAMP Responsive Elements (CRE) small molecule agonists, cell-based qHTS assay (AID 1963590). An outline of the steps:
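HEK 293T cells stably bearing CRE-bla were plated at 2,000 cells per well and rested 18 h. Compounds, positive controls or DMSO were added for 3 h at 37 C. LiveBLAzer B/G substrate was then loaded for 2 h at room temperature.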

A short description of assay [13]: cAMP Responsive Elements (CRE) small molecule antagonists, cell-based qHTS assay (AID 1963591; active = well fitted inhibition curve with a large enough effect in the signal ratio in the repeat runs, not every such curve was filed as active; the % refers to the signal ratio). The gist of the method:
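First, CRE-bla HEK293T cells settled 18 h at 37 C. Next, compound and 0.25 uM final NKH477 were applied for 3 h. Last, LiveBLAzer B/G substrate was loaded for 2 h at room temperature.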

Assay [14] deals with Beta-2 adrenergic receptor (Homo sapiens) (UniProt P07550). Briefly: Adrenergic beta2 receptor (ADRB2) small molecule antagonists, cell-based qHTS assay (AID 1963592). Note: series mostly up to about 92 µM; nearly all actives have a fitted effect of over 50% in size. The gist of the method:
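Assay format: CHO-ADRB2 cells, 18-20hr seeding at 37C/5% CO2, then compound plus 1nM isoproterenol agonist mix for 0.5hr RT. Homogeneous time-resolved fluorescence cAMP detection after 1hr, expressed as 665/615 nm ratio.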

The target is the same in assay [15]. Nature of the assay: Adrenergic beta2 receptor (ADRB2) small molecule agonists, cell-based qHTS assay (AID 1963593).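 Note: CHO cells stably overexpressing human ADRB2.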 An outline of the steps:
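CHO cells stably over-expressing ADRB2 were plated overnight at 37C, then dosed with compounds plus a stimulation mix containing 100uM IBMX and 25uM Ro-20-1724 for 0.5hr at room temperature. cAMP was measured by HTRF competition, 1hr.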

Assay [16] has as its target D(2) dopamine receptor (Homo sapiens) (UniProt P14416). Briefly: Dopamine D2 receptor (DRD2) small molecule agonists, cell-based qHTS assay (AID 1963594). Note: nearly all actives have a fitted effect of over 35% in size. The gist of the method:
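HEK293 cells stably expressing human DRD2, pre-treated with PDE inhibitor Ro20-1724 (0.1 mM final) and compound 10 min at room temperature, then stimulated with NKH477 (200nM […]) for 30 min. cAMP read by HTRF (665/620 nm).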

For assay [17] the target is unchanged. Briefly: Dopamine D2 receptor (DRD2) small molecule antagonists, cell-based qHTS assay (AID 1963595; active = well fitted inhibition curve with a large enough effect in the signal ratio in the repeat runs, with a control signal flat; the % refers to the signal ratio). An outline of the steps: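 HEK293 cells stably expressing DRD2, preincubated with 0.1 mM Ro20-1724 and compounds 10 min, were stimulated with 200 nM NKH477 plus 12 nM quinpirole for 30 min at room temperature; cAMP measured by HTRF (665/620 nm).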
Assay [18] is described as follows: p53 small molecule agonists, cell-based qHTS assay with human liver microsomes (AID 1963577).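 Note: p53 response element beta-lactamase reporter cells with liver microsomes plus NADPH.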 The gist of the method: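 16 h, 37 C exposure of p53RE-bla cells to compounds with human liver microsomes and NADPH (0.5 mg/mL final each); detection via LiveBLAzer mixture, 2 h dark at room temperature.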
Assay [19] can be described thus: p53 small molecule agonists, cell-based qHTS assay with rat liver microsomes (AID 1963578). The gist of the method:
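With rat liver microsomes and NADPH present (0.5 mg/mL final each), p53RE-bla cells are treated with compound for 16 h at 37 C. LiveBLAzer detection mixture is then applied for 2 h at room temperature in the dark.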

For assay [20], the target named is 5-hydroxytryptamine receptor 2A (Homo sapiens) (UniProt P28223). Briefly: 5-hydroxytryptamine receptor 2A (HTR2A) small molecule agonists, cell-based qHTS assay (AID 1963587). Note: nearly all actives have a fitted effect of over 30% in size. An outline of the steps: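 CHO cells stably expressing human HTR2A, plated 18 h, loaded with calcium dye 1 h at 37 C. Agonist mode: compounds added and intracellular calcium fluorescence recorded kinetically for 2 min at 1 sec intervals.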

“And” between values parts separate entries of the source, which are not always exact repeats. Equal values may be shown once. Inconclusive results are not listed. The source made the active and inactive calls. Unless noted, calls come from the whole dose curve.

Chain of 5-hydroxytryptamine receptor 2A (Homo sapiens) (P28223 whole entry, looked up): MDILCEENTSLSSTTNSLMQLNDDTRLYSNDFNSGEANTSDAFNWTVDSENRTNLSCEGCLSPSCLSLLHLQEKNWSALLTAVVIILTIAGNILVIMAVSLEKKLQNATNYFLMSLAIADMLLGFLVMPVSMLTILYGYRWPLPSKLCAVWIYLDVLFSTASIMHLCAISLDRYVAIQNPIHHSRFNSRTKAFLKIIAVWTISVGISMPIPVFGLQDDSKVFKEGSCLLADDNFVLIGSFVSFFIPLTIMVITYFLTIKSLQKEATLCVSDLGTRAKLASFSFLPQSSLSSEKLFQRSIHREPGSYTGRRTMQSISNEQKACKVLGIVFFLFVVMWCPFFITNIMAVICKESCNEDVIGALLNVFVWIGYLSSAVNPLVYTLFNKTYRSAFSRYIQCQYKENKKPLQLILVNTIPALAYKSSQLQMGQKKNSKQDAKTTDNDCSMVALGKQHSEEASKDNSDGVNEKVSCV
Chain of KiSS-1 receptor (Homo sapiens) (Q969F8 whole entry, looked up): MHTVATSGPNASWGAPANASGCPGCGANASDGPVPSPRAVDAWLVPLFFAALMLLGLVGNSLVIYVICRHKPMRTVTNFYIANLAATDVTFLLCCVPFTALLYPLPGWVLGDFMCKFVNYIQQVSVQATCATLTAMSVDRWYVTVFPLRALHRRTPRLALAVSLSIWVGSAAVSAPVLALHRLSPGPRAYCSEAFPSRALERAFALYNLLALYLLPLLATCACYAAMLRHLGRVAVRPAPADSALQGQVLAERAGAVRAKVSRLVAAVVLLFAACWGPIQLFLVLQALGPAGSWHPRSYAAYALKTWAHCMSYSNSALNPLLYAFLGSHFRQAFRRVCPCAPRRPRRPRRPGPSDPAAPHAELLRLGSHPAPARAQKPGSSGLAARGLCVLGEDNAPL
Chain of Muscarinic acetylcholine receptor M1 (Homo sapiens) (P11229 whole entry, looked up): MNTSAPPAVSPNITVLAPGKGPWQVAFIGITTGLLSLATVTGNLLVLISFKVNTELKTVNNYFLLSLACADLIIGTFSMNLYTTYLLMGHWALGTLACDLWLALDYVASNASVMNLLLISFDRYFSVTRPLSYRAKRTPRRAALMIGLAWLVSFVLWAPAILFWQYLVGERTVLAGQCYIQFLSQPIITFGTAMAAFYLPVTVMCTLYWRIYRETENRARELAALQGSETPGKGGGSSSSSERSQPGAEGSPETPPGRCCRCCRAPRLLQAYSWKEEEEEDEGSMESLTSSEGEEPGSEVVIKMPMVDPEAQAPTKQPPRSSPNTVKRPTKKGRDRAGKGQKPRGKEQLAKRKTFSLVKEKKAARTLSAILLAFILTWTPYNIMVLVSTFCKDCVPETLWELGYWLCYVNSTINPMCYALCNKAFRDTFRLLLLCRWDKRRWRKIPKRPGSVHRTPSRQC
Chain of Gonadotropin-releasing hormone receptor (Homo sapiens) (P30968 whole entry, looked up): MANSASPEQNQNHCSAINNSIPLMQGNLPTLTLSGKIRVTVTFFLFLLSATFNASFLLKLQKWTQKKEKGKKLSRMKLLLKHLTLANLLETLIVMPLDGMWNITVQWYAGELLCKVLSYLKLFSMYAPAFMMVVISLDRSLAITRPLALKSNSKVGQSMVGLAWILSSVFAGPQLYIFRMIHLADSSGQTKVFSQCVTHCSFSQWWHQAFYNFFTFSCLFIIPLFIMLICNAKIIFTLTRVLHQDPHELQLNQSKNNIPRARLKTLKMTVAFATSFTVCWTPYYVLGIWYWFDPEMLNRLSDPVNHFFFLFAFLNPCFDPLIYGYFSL
Chain of D(2) dopamine receptor (Homo sapiens) (P14416 whole entry, looked up): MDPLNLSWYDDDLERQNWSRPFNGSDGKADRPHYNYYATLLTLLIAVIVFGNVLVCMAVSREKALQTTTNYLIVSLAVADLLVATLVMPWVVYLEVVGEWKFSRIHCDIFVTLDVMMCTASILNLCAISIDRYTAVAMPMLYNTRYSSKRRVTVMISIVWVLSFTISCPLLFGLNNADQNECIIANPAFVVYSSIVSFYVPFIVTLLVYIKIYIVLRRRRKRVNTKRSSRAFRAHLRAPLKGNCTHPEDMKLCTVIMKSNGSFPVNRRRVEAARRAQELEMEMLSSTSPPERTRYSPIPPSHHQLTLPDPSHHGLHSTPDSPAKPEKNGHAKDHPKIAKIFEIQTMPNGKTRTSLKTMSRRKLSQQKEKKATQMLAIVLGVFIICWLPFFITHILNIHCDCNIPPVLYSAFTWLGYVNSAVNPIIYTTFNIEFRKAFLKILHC
Chain of Beta-2 adrenergic receptor (Homo sapiens) (P07550 whole entry, looked up): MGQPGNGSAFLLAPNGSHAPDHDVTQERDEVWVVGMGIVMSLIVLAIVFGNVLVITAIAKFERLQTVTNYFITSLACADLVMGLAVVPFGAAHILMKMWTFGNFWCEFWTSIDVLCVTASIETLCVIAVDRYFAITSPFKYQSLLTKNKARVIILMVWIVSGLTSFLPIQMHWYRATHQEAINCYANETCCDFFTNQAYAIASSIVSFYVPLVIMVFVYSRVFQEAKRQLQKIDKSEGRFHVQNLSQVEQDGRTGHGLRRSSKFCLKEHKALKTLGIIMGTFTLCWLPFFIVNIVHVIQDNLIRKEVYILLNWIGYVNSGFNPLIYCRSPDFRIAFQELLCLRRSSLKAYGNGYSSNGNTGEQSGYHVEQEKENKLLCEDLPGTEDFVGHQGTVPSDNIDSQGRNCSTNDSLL

In the case of `C=CC(C)(C)C`, the Potency entry in assay [1], in assay [2], in [3], in assay [4], in [5] and in [6] was “inactive” each time. Moreover, the Potency entry in [7], in assay [8], in assay [9], in assay [10], in assay [11] and in [12] was “inactive” throughout. In addition, the Potency result in assay [13], in assay [14], in [15], in [16] and in assay [17] was “inactive” in each case.

Turning to `C=C[Si](OCCOC)(OCCOC)OCCOC`, the Potency entry in assay [1], in assay [3], in assay [4], in [18], in [19] and in assay [5] was “inactive” in each case. Moreover, the Potency entry in [6], in [7], in assay [8], in assay [9], in assay [20] and in [11] was “inactive” in each case. Also, the Potency result in [13], in [14], in [15], in assay [16] and in assay [17] was “inactive” in each case.

With `O=C(OCc1ccccc1)c1ccc(O)cc1`, the Potency was 68.6 µM (active) and 13.3 µM (active) in assay [1]; 33.4 µM (active) in [9]. In addition, the Potency entry in [3], in [18], in assay [19], in assay [6], in assay [7] and in [8] was “inactive” each time. For the same molecule, the Potency result in [20], in assay [10], in assay [11], in [12], in [13] and in [14] was “inactive” throughout. Also, the Potency entry in [15], in assay [16] and in assay [17] was “inactive” in each case.

Turning to `C/C=C/c1ccc(O)c(OC)c1`, the Potency result in assay [1], in [2], in [4], in [18], in [19] and in assay [5] was “inactive” each time. Besides, the Potency result in assay [6], in assay [7], in assay [8], in assay [12], in [13] and in assay [14] was “inactive” throughout. For the same molecule, the Potency result in assay [15], in [16] and in assay [17] was “inactive” in each case.

As to `O=C1NC(=O)c2ccccc21`, the Potency result in [1], in [2], in assay [3], in assay [4], in assay [5] and in [7] was “inactive” in each case. In addition, the Potency result in [9], in assay [20], in assay [10], in [11], in assay [12] and in assay [13] was “inactive” throughout. Also, the Potency entry in assay [14], in assay [15], in assay [16] and in [17] was “inactive” throughout.

As to `CC(C)(C)[C@@H](O)[C@@H](Cc1ccc(Cl)cc1)n1cncn1`, the Potency result in assay [1], in assay [3], in assay [4], in assay [18], in assay [19] and in assay [5] was “inactive” in each case. Moreover, the Potency entry in [6], in assay [7], in assay [8], in assay [9], in assay [20] and in assay [10] was “inactive” throughout. Also, the Potency result in [13], in assay [14], in assay [15], in assay [16] and in assay [17] was “inactive” in each case.

On to `CC1=C(/C=C/C(C)=C/C=C/C(C)=C/CO)C(C)(C)CCC1`, for which the Potency in assay [1] is 69.4 µM (active) and 72.3 µM (active). Further, the Potency entry in assay [2], in [4], in assay [18], in assay [19], in assay [5] and in assay [6] was “inactive” each time. The Potency entry in assay [7], in assay [9], in assay [20], in [10], in assay [11] and in assay [14] was “inactive” throughout. The Potency result in assay [15], in assay [16] and in [17] was “inactive” each time.
